Shiga inhibitor = blocks Shiga toxin action in Vero cells; Vero cells, Shiga toxin protein synthesis inhibition reporter; inhibition, % at 38.7 µM; actives 9.2% (n = 290,000); AID 2315; in the data active means inhibition mostly above about 28%, no sharp cut-off; inactive means mostly below about 43%
AMA1-RON2 inh = inhibitors of Plasmodium falciparum AMA1-RON2 interaction; actives 0.2% (n = 360,000); Potency, µM (highest dose often 58.2 µM), most hits filed as inhibitors; AlphaScreen AMA1-biotinylated RON2 peptide binding; AID 720542; further: nearly all actives have a fitted effect of over 45% in size
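AMA1 (3D7) with his tag at 25 nM final met compounds first, then biotinylated RON2 peptide at 25 nM; detection used donor plus acceptor beads, 10 µg/mL apiece, read by AlphaScreen after 30 min at room temperature.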
Pf growth 48h = P. falciparum growth inhibition at 48 hours (one generation). actives 5.9% (n = 310,000). P. falciparum luciferase growth in erythrocytes, 48 h. Potency, µM (doses to about 28.7 µM), most hits filed as inhibitors
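First compound was added to culture medium, then infected red cells at 0.1% parasitemia and 2% hematocrit (final). After incubation at 37 C under 5% CO2, luciferase detection reagent was dispensed and light output recorded.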
SARS PLpro yeast = inhibitors of SARS-CoV papain-like protease in yeast | S. cerevisiae expressing SARS-CoV PLpro, growth rescue | Potency, µM (top dose mostly 32.9 µM), hits mostly activators | actives 0.19% (n = 330,000) | AID 485353; calls by dose curve; further: nearly all actives have a fitted effect of over 55% in size
CHX counter = counter-screen hit for Shiga toxin inhibitors, cycloheximide; cell reporter, cycloheximide protein synthesis inhibition counterscreen; max response, %; actives 12% (n = 300,000); in the data active means max response mostly above about 13%, no sharp cut-off; inactive means mostly below about 14%; further: read at 38.3 µM for the half of the compounds with a filed dose
Pf growth 96h = P. falciparum growth inhibition at 96 hour, primary screen for plastid delayed-death inhibitors. actives 6.9% (n = 320,000). Potency, µM (doses to about 28.7 µM), usual class: inhibitors. P. falciparum luciferase reporter growth, 96 h
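Erythrocytes infected with luciferase-expressing P. falciparum were dispensed at 2% hematocrit and 0.05% parasitemia (final), then incubated with compounds 96 hours at 37 C in 5% CO2. Luminescence after detection reagent addition reported growth.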
A number is an active result. Only some compounds are listed: those with a hit (about 19% of all), similar ones and a draw of the others. Unless noted, the call rests on the fitted dose curve; in most records, active means well fitted curve in the direction sought with a large enough effect; inconclusive means small, poorly fitted or top-dose-only effect, or another doubt; inactive means no such curve, though single readings can be large; an effect the other way counts as inactive or inconclusive.

For O=C(Cn1cnc2c(oc3ccccc32)c1=O)N1CCCC1 the results were Shiga inhibitor 64, AMA1-RON2 inh inactive, Pf growth 48h inactive, SARS PLpro yeast inactive, CHX counter 32 and Pf growth 96h inactive.
CC1(C)Cc2cccc(OCC(O)CN3CCN(c4ccccn4)CC3)c2O1 (stereo not drawn) was read as Shiga inhibitor inactive, AMA1-RON2 inh inactive, Pf growth 48h 11.7µM, SARS PLpro yeast inactive, CHX counter inactive and Pf growth 96h inconclusive.
COc1cc(/C=N/NC(=O)CCC(=O)Nc2ccc(C)cc2)ccc1O was read as Shiga inhibitor inactive, AMA1-RON2 inh inactive, Pf growth 48h inactive, SARS PLpro yeast inactive, CHX counter inactive and Pf growth 96h inactive.
`CN(CC(=O)Nc1ccc(F)c(F)c1F)C1CCCCC1` gave Shiga inhibitor inactive, AMA1-RON2 inh inactive, SARS PLpro yeast inactive, CHX counter inactive and Pf growth 96h inactive.
`CCOC(=O)Nc1ccc(Cc2ccncc2)cc1` gave Shiga inhibitor inactive, AMA1-RON2 inh inactive, Pf growth 48h inactive, SARS PLpro yeast inactive, CHX counter 26 and Pf growth 96h inconclusive.
Cc1ccccc1NC(=O)C1Cc2ccccc2C(=O)O1 (stereo not drawn) was read as Shiga inhibitor inactive, AMA1-RON2 inh inactive, Pf growth 48h inactive, SARS PLpro yeast inactive, CHX counter 14.3 and Pf growth 96h inactive.
For COc1ccc(C)cc1NC(=O)C(OC(=O)CNC(=O)c1cccc(F)c1)c1ccccc1 (stereo not drawn) the results were Shiga inhibitor inactive, AMA1-RON2 inh inactive, Pf growth 48h inactive, SARS PLpro yeast inactive, CHX counter inactive and Pf growth 96h inactive.
c1ccc(-c2csc(Nc3ncccn3)n2)cc1 was read as Shiga inhibitor 54.5, AMA1-RON2 inh inactive, Pf growth 48h inactive, SARS PLpro yeast inactive, CHX counter inactive and Pf growth 96h inconclusive.
Cc1cccc(OCC(O)CN2CCN(c3ccccn3)CC2)c1C (stereo not drawn) was read as Shiga inhibitor inactive, AMA1-RON2 inh inactive, Pf growth 48h inactive, SARS PLpro yeast inactive, CHX counter inactive and Pf growth 96h inactive.
`O=C(O)/C=C\c1ccc(Cn2ccnc2)cc1` gave Pf growth 48h inactive and Pf growth 96h inconclusive.
For CC[n+]1c(/C=C2\Sc3ccccc3N2C)ccc2cccc(C)c21 the results were Shiga inhibitor inactive, AMA1-RON2 inh inactive, Pf growth 48h inconclusive, SARS PLpro yeast inactive, CHX counter inactive and Pf growth 96h inactive.
Cc1ccccc1-c1nnc(-c2cccc3ccccc23)o1 was read as AMA1-RON2 inh inactive.
`O=C(Nc1ccccc1F)NC1CC1` gave Shiga inhibitor 52, AMA1-RON2 inh inactive, Pf growth 48h inactive, SARS PLpro yeast inactive, CHX counter inactive and Pf growth 96h inactive.
Screening CCN(CC)S(=O)(=O)c1ccc(OC)c(NC(=O)COc2ccc3c(C)cc(=O)oc3c2)c1 returned Shiga inhibitor inactive, AMA1-RON2 inh inactive, Pf growth 48h inconclusive, SARS PLpro yeast inactive, CHX counter inactive and Pf growth 96h 2.6µM.
Screening CN(C)C1=NCCN1CCC1CCCC1 returned Shiga inhibitor inactive, AMA1-RON2 inh inactive, Pf growth 48h inactive, SARS PLpro yeast inactive, CHX counter inactive and Pf growth 96h inactive.
For CC(C)(C)c1ccc(C(=O)N/N=C/c2ccccn2)cc1 the results were Shiga inhibitor 84.7, AMA1-RON2 inh inactive, Pf growth 48h inconclusive, SARS PLpro yeast inactive, CHX counter 45.4 and Pf growth 96h inactive.
CC1(C)SC(=S)N(/N=C/c2cccnc2)C1N(O)C(=O)Nc1ccccc1 (stereo not drawn) was read as Shiga inhibitor inactive, AMA1-RON2 inh inactive, Pf growth 48h inactive, SARS PLpro yeast inactive, CHX counter inactive and Pf growth 96h inconclusive.
CCCNC(=O)c1ccc2nc(-c3ccccc3)c(-c3ccccc3)nc2c1 was read as Shiga inhibitor inactive, AMA1-RON2 inh inactive, Pf growth 48h 5.22µM, SARS PLpro yeast inactive, CHX counter inactive and Pf growth 96h inconclusive.
`CC1CC(C)CN(C(=O)CCNS(=O)(=O)c2cccs2)C1` (stereo not drawn) gave Shiga inhibitor inactive, AMA1-RON2 inh inactive, Pf growth 48h inactive, SARS PLpro yeast inactive, CHX counter inactive and Pf growth 96h inactive.
`CCN1C(=O)[C@@H]2[C@@H](c3ccc(SC4CCCCC4)cc3)N3CCCC[C@@]3(C(=O)OC)[C@@H]2C1=O` gave AMA1-RON2 inh inactive, Pf growth 48h inconclusive, SARS PLpro yeast inactive and Pf growth 96h 12µM.
For CCOC(=O)[C@H]1[C@H]2COc3ccc(Cl)cc3[C@@H]2N2C(=O)c3cc(F)ccc3NC(=O)[C@@]12C the results were AMA1-RON2 inh inactive, Pf growth 48h inconclusive, SARS PLpro yeast inactive and Pf growth 96h inconclusive.
`Cc1nc2ccccc2nc1N1CCCC1` gave Shiga inhibitor 40, AMA1-RON2 inh inactive, Pf growth 48h inactive, SARS PLpro yeast inactive, CHX counter inactive and Pf growth 96h inactive.
For CCOC1(C)OCC(=O)[C@]2(CCC3C4CCC5=CC(=O)C=CC5(C)C4C(=O)CC32C)O1 (stereo partly drawn) the results were Shiga inhibitor inactive, AMA1-RON2 inh inactive, Pf growth 48h 10µM, SARS PLpro yeast inactive, CHX counter inactive and Pf growth 96h inconclusive.
For CC1CCN(CCC(=O)Nc2ccc(Br)cc2)CC1 the results were AMA1-RON2 inh inactive.
For N#Cc1c(N)n(CCc2ccc(F)cc2)c2nc3ccccc3nc12 the results were Shiga inhibitor inactive, AMA1-RON2 inh inactive, SARS PLpro yeast inactive, CHX counter inactive and Pf growth 96h 0.33µM.
Screening COc1ccccc1N=c1oc2cc(O)ccc2cc1C(=O)NCC1CCCO1 (stereo not drawn) returned Shiga inhibitor inactive, AMA1-RON2 inh inactive, Pf growth 48h inconclusive, SARS PLpro yeast inactive, CHX counter 17 and Pf growth 96h inconclusive.
CC(C)C(=O)NS(=O)(=O)c1ccc(NS(C)(=O)=O)cc1 was read as Shiga inhibitor inactive, AMA1-RON2 inh inactive, Pf growth 48h inactive, SARS PLpro yeast inactive, CHX counter inactive and Pf growth 96h inactive.
For COC(=O)C[C@@H]1C=C[C@@H](NC(=O)NC2CCCC2)[C@@H](CO)O1 the results were AMA1-RON2 inh inactive.
For CCC1CCCCN1C(=O)COC(=O)c1cc2ccccc2cc1O (stereo not drawn) the results were Shiga inhibitor 79.5, AMA1-RON2 inh inactive, SARS PLpro yeast inactive, CHX counter 50.2 and Pf growth 96h inactive.
For CC1(C(=O)Nc2ccc(Cl)c(Cl)c2)CCN1C(=O)Cc1cccc2ccccc12 (stereo not drawn) the results were AMA1-RON2 inh inactive.
For CC1CC(C)(C)CC2(C1)NC(=O)N(CC(=O)N1CCN(S(=O)(=O)c3cccc(F)c3)CC1)C2=O (stereo not drawn) the results were AMA1-RON2 inh inactive and SARS PLpro yeast inactive.
Screening CCN(CC)CCNCC(=O)N1c2ccccc2CCc2ccc(NC(=O)OC)cc21 returned Shiga inhibitor inactive, AMA1-RON2 inh inactive, Pf growth 48h inconclusive, SARS PLpro yeast inactive, CHX counter inactive and Pf growth 96h inconclusive.
